Rows were chosen to be rich in hits. Some 1.3% of all compounds tested hit in one or more screens of this group.
Neddylation inh: inhibitors of cullin neddylation, primary screen, biochemical, TR-FRET, uHTS, NAE and Ubc12 | AID 651699, 2012 | inhibition, % at 25 µM | 0.58% of 360,000 active; in the data active = inhibition above about 36%
PKA-R2B act: activators of PKA-R2B holoenzyme, primary screen, biochemical, fluorescence polarization, Cy5-IP20, human; cAMP-dependent protein kinase catalytic subunit beta (Homo sapiens) + cAMP-dependent …; PKA-R2B holoenzyme dissociation; R2B truncated from residue 108, S112A mutant; 0% DMSO only, 100% 113 µM cGMP; activation, % at 11.4 µM; 0.079% of 340,000 active; AID 504700, 2011;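 active = activation above a cutoff set at the mean over all compounds plus 3 SD, cut at about 18% in these data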;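 also: higher means more holoenzyme dissociation and a rise in polarization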
Rpn11 inh: Rpn11 (PSMD14) deubiquitinase inhibitors, primary screen, biochemical, fluorescence polarization, uHTS | calls only at 20 µM | human 26S proteasome, Ub4-pepOG fluorescence polarization; 20S core pre-blocked with epoxomicin | 26S proteasome non-ATPase regulatory subunit 14 (Homo sapiens), O00487 | 0.59% of 360,000 active;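 active = inhibition at 20 µM, scaled to each plate's controls, above about 33%, limit read from the data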
Target sequence (O00487 whole entry, looked up): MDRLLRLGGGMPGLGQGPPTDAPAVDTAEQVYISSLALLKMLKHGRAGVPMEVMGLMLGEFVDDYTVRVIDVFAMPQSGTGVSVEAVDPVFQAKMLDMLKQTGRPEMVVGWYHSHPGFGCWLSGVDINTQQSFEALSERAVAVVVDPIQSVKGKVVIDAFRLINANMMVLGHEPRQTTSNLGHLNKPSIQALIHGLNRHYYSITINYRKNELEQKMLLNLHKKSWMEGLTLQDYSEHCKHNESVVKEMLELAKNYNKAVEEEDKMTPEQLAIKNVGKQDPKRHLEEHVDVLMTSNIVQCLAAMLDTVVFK
PKA-R1A activ: activators of PKA-R1A holoenzyme, primary screen, biochemical, fluorescence polarization, Cy5-IP20, bovine R1A, mouse PKAc. PKA-R1A dissociation; scaled: DMSO 0%, 113 µM cGMP 100%. activation, % at 11.4 µM. 0.083% of 340,000 active. AID 504707, 2011;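 active = percent activation above the mean of all tested compounds plus 3 SD, cut at about 19% in these data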;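 also: higher means more PKAc released from R1A so a rise in polarization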
Neddyl conf: blockade of NEDD8 conjugation to cullin – biochemical, TR-FRET, single concentration, confirmation. shares compounds with Neddylation inh. TR-FRET cullin neddylation biochemical assay. calls only at 25 µM. 13% of 1,800 active; in the data active = inhibition above about 40%;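 also: neddylation substrate is the cullin 1 ring ligase complex with SKP2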
* = called active by the depositor; i = inactive; x = not tested or not shown; + = active, no number.

SMILES | Neddylation inh | PKA-R2B act | Rpn11 inh | PKA-R1A activ | Neddyl conf
COc1cc(/C=N/Nc2nc3ccccc3[nH]2)cc(Br)c1OCC(=O)N(C)C | 57* | 1 | i | 7 | +
C=CC[n+]1ccn(-c2nc3ccccc3nc2[N-]S(=O)(=O)c2cccs2)c1 | 46* | -11 | i | -13 | x
CCc1nc2c(OCc3ccc(Cl)cc3)cccn2c1N(C)C(=O)c1ccco1 | 4 | x | i | x | x
CC(=O)C1=C(C)NC(SCC(=O)c2ccc(Cl)cc2)=C(C#N)C1c1ccco1 (stereo not drawn) | -33 | -18 | i | 0 | x
COc1cc(/C=C/C(=O)NC(C)CCc2ccccc2)cc(OC)c1OC (stereo not drawn) | 40* | 1 | i | -3 | i
C#CCOCCOCCOCCNc1nc(N2CCN(C(=O)CCCCCCCCCCNC(=O)[C@H](CCC(=O)O)n3cc(CCCCCN)nn3)CC2)nc(N2CCN(C(=O)CCCCCCCCCCNC(=O)[C@@H]([C@H](C)O)n3cc(C)nn3)CC2)n1 | -27 | -4 | i | -3 | x
COc1ccc2[nH]c(=O)c(-c3nnn(-c4ccc(Cl)nc4)n3)cc2c1 | 32* | -10 | i | -10 | x
COc1ccc(-c2csc(N3CCN(c4cc5c(cc4Cl)nc(-c4ccncc4)n5CCOCCO)CC3)n2)cc1 | 42* | 9 | i | 1 | i
CN1CCN(Cn2cc(/C=C/C(=O)c3ccccc3)c3ccccc32)CC1 | 2 | -6 | i | -12 | x
COC(=O)c1[nH]c2cc(C)ccc2c1NC(=O)CN1CCOCC1 | 15 | 2 | i | -8 | x
CCCCc1nc(SCC(=O)N2CCOCC2)c2c(=O)n(C)c(=O)n(C)c2n1 | 9 | 12 | i | -2 | x
CC(=O)c1cccc(NC(=O)c2ccc(-c3ccccc3[N+](=O)[O-])o2)c1 | -15 | 10 | i | 2 | x
CN(C)CCCNC(=S)N(CCCN(C)C)Cc1cc2cc3c(cc2[nH]c1=O)OCO3 | 27 | -3 | i | -3 | x
Nc1ccccc1-n1cccc1 | 41* | x | i | x | i
O=C1C2CC3N1CCC31c3ccccc3-n3c1c2ccc3=O (stereo not drawn) | 45* | -4 | i | -3 | +
CC(C)C[C@@H](CSc1ccccc1)N1CCN(CCc2ccccc2)CCC1=O | 29* | 7 | i | -14 | i
CCOC(=O)[C@]12CCCC=C1N(CCC1=CCCCC1)C(=O)[C@H](CC(=O)N1CCCC1)C2 | -3 | x | x | x | x
CN(C)C(CNC(=O)c1ccc(Br)cc1)c1ccco1 (stereo not drawn) | -5 | 3 | i | 4 | x
CC1=C(C#N)C(c2ccc(O)cc2)C2=C(CCCC2=O)N1 (stereo not drawn) | 44* | -1 | i | -14 | i
COCCn1nnnc1C(c1cc2cc(OC)c(OC)cc2[nH]c1=O)N1CCN(c2ccc(O)cc2)CC1 (stereo not drawn) | 42* | -8 | i | -10 | i
CC(OC(=O)/C=C/c1cccc(F)c1)C(=O)NC1CCCCC1C (stereo not drawn) | 0 | 1 | i | 6 | x
CC(C#N)(Cc1ccccc1)Nc1ccccc1 (stereo not drawn) | -11 | 8 | i | 1 | x
COc1ccc2oc(C(=O)OCC(=O)N(Cc3ccccc3)C(C)C)c(C)c2c1 | 44* | -13 | i | -11 | i
Nc1ccc(C(=O)N/N=C/c2sc(N3CCOCC3)nc2-c2ccccc2)cc1 | 48* | 4 | i | -8 | i
COc1ccc2oc(C(=O)OCC(=O)N(C)Cc3ccccc3)c(C)c2c1 | x | 16 | i | -9 | x
SMILES | Neddylation inh | PKA-R2B act | Rpn11 inh | PKA-R1A activ | Neddyl conf
CCOC(=O)C1=CCN(S(=O)(=O)c2cccc(Cl)c2)C1c1ccccc1 (stereo not drawn) | -2 | x | i | x | x
COc1ccc(NC(=O)NNC(=O)c2ccc3ccccc3c2O)c(OC)c1 | 44* | -14 | i | -12 | i
CCOC(=O)c1cnc2c(C(=O)OC)cccc2c1NCc1ccco1 | 42* | 6 | i | 3 | i
COc1ccc(-c2cc(C(=O)OCC(=O)N3CCCCC3)c3ccccc3n2)cc1OC | 45* | -2 | i | 2 | i
CC(C)(CNC(=O)c1ccccc1NS(C)(=O)=O)N1CCCCC1 | 45* | 2 | i | 0 | i
O=C(CSC1=NS(=O)(=O)c2cc(Cl)ccc2N1)Nc1cccc(F)c1 | 2 | 4 | i | 5 | x
CCSc1nc(-c2ccccc2)c(-c2ccccc2)n1CC(O)CO (stereo not drawn) | 44* | -7 | i | -10 | i
O=C(CN1c2cccc3cccc(c23)S1(=O)=O)Nc1ccc(F)c(F)c1F | 42* | -2 | i | -3 | i
Nc1c(C(=O)Nc2ccccc2)sc2nc(-c3ccco3)ccc12 | x | -12 | i | -6 | x
CC(C)CN(C(=O)COC(=O)c1ccccc1NCc1ccco1)c1c(N)n(Cc2ccccc2)c(=O)[nH]c1=O | 63* | 2 | i | 1 | i
Cc1cc(O)c2c(c1O)C(=O)[C@]13C(=C2O)C(=O)[C@@H]2[C@@H](O)[C@H]1[C@@H]1[C@H](O)[C@H]3C(=O)C3=C(O)c4c(O)cc(C)c(O)c4C(=O)[C@]312 | -74 | 5 | + | 7 | x
CC(=O)Nc1nc(-c2ccc(Cl)cc2)ns1 | -45 | -4 | i | 4 | x
COc1cc(/C=C/C(=O)N(C)CC(=O)Nc2ccccc2SC)cc(OC)c1OC | 41* | -9 | i | -2 | i
Nc1c(C(O)(C(F)(F)F)C(F)(F)F)cc(C(O)(C(F)(F)F)C(F)(F)F)c2ccccc12 | 40* | -15 | i | -14 | x
COc1cc2c(cc1OC)C1=C(C#N)COCN1CC2 | 41* | -11 | i | 2 | i
COc1cc(CC(=O)N2CCN(C(=O)C3CCCO3)CC2)cc(OC)c1OC (stereo not drawn) | 8 | -4 | i | -4 | x
COc1ccc(S(=O)(=O)N2CCC(C(=O)NN3CCCCC3)CC2)cc1 | -1 | -7 | i | 0 | x
CC1C(O)=C(c2nc3ccccc3[nH]2)C(=N)N1c1ccccc1 (stereo not drawn) | 46* | -3 | i | -3 | i
CCOc1cc(/C=C2/C(=N)N3C(=NC2=O)SN=C3S(C)(=O)=O)ccc1OC(=O)c1ccco1 | -62 | -5 | + | -14 | x
COc1ccc(-n2nnc3c(SCC(=O)Nc4ccccc4F)ncnc32)cc1 | 42* | -8 | i | -5 | i
CN1CCc2c(sc3nc(NN)n(-c4ccc(Cl)cc4)c(=O)c23)C1 | -1 | -9 | + | 2 | x
COc1ccc(S(=O)(=O)N(CC(=O)O)c2ccccc2)cc1 | -3 | -7 | i | -8 | x
Cn1nc(C2CC2)cc1NC(=O)C1(C)CCN1C(=O)Cc1ccc(-c2ccccc2)cc1 (stereo not drawn) | -6 | x | i | x | x

High-throughput results: PubChem, several laboratories
